Laboratory results as given in PubChem BioAssay AID488890 (Southern Research Specialized Biocontainment Screening …, 2010).
The campaign covered roughly 320,000 compounds. About 1,300 (0.41%) were called active. Inconclusive results (about 3%) are left out. How the calls were made is not given here. Only a sample is shown. Measured potencies and affinities stand elsewhere.

experiment: growth inhibition of non-replicating M. tuberculosis (AID 488890); settings: Mycobacterium tuberculosis non-replicating, at 25 µM, stronger effect = higher value;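 further: plate controls were DMSO cells for no effect and high antibiotic wells for full effect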

| Structure (SMILES) | inhibition |
| --- | --- |
| COC(=O)c1ccc(C)c(NC(=O)Cc2ccc([N+](=O)[O-])cc2)c1 | 21.2% |
| COc1ccc(S(=O)(=O)N2CCC(C(=O)NCCOc3ccccc3F)CC2)cc1OC | 24.4% |
| COC(=O)N/N=C/c1cccc(OCCSc2ccc(Cl)cc2)c1 | 74.7% |
| COC(=O)COc1cccc(NC(=O)C(c2ccccc2)c2ccccc2)c1 | 3.23% |
| CC(=O)Nc1cccc(OCC(=O)Nc2ccccc2)c1 | -8.67% |
| CC(=O)Oc1ccc(/C=N/NC(=O)CCSc2ccccc2)cc1 | 9.49% |
| COc1ccc(/C=N/OCC(=O)Nc2ccc3c(c2)OCO3)c(OC)c1 | 59.9% |
| CCC(=O)c1ccc(OCC(=O)Nc2ccc3c(c2)OCCO3)cc1 | 69.5% |
| Cc1cc(NC(=O)CO/N=C/c2ccc3c(c2)OCO3)ccc1Br | -0.49% |
| O=C(COc1ccccc1F)Nc1ccc2c(c1)OCCO2 | 52.5% |
| COc1cc(OC)cc(C(=O)OCc2cc3ccccc3[nH]c2=O)c1 | -16% |
| COc1ccc(NC(=O)/C(=C/c2cccs2)NC(=O)c2ccco2)cc1 | -0.67% |
| Nc1cc(N)nc(SCC(=O)Nc2ccc3c(c2)OCO3)n1 | 2.02% |
| CS(=O)(=O)Oc1ccc(/C=N/NC(=O)c2ccncc2)cc1 | 60.2% |
| O=c1cc(-c2ccccc2)nc2nc(SCc3ccccc3)[nH]n12 | 60.3% |
| O=C(CCn1c(=S)oc2ccccc21)Nc1ccccc1Br | -5.39% |
| O=C(O)c1ccc2c(c1)C(=O)N(NC(=O)c1ccccc1)C2=O | -12.7% |
| CCc1ccccc1NC(=O)COc1ccc2c(c1)OCO2 | 65.4% |
| COC(=O)c1ccc(NC(=O)COc2ccc3c(c2)OCO3)cc1 | 79.3% |
| CC1=C(C(=O)Nc2ccccc2C(F)(F)F)C(c2sccc2C)NC(=S)N1 (stereo not drawn) | -0.9% |
| COc1ccc(Oc2c(O)c3ccccc3n(C)c2=O)cc1 | 9.82% |
| Cn1c(=O)c(-c2ccccc2)c(O)c2ccccc21 | 23.1% |
| CCCCCn1c(=O)c(C(=O)Nc2ccccc2Cl)c(O)c2ccccc21 | -6.13% |
| CNC(=O)c1c(O)c2cccc3c2n(c1=O)CCC3 | 45.4% |
| CC(C)NC(=O)c1c(O)c2cccc3c2n(c1=O)CCC3 | 11.9% |

| Structure (SMILES) | inhibition |
| --- | --- |
| CCCCCCn1c(=O)c(C(=O)Nc2cccc(C)n2)c(O)c2ccccc21 | -13.9% |
| CCCCn1c(=O)c(C(=O)Nc2ccccc2)c(O)c2ccccc21 | -12.7% |
| CCCCCn1c(=O)c(-c2nc3ccccc3[nH]2)c(O)c2ccccc21 | 1.53% |
| CCCCn1c(=O)c(C(=O)Nc2ccccc2C)c(O)c2ccccc21 | -11.7% |
| CCCCCn1c(=O)c(C(=O)Nc2ccccc2)c(O)c2ccccc21 | 16.7% |
| CC1C/C(=N\NC(=O)c2ccc(NS(=O)(=O)c3ccc(Br)cc3)cc2)CC(C)(C)C1 (stereo not drawn) | -12.6% |
| Cc1nc(CCNC(=O)COc2ccccc2)cs1 | -16% |
| CCCC(=O)n1nc(-c2ccc(Cl)cc2)nc1SC | 64.9% |
| O=C(CSc1nnc(Nc2ccccc2)s1)Nc1ccc(S(=O)(=O)N2CCOCC2)cc1 | 6.81% |
| Cc1cccc(N2CCN(C(=O)c3cc(=O)[nH]c4ccccc34)CC2)c1C | 24.4% |
| CCCC(C)C1c2c(c(C)c(C)oc2=O)Oc2c(C)c(C)oc(=O)c21 (stereo not drawn) | 25.8% |
| O=C1c2ccccc2C(=O)N1OS(=O)(=O)c1ccccc1 | 19% |
| Cc1nn(C)cc1/C=N\NC(=O)c1ccc2c(c1)c(C)c(C)n2Cc1ccccc1 | -7.16% |
| CCOc1ccccc1NC(=O)NCc1ccccc1F | 13.2% |
| COc1ccc(/C=N/NC(=O)c2cccc(NC(=O)c3ccccc3)c2)c(C(=O)O)c1OC | 31.1% |
| Cc1c(CCC(=O)N[C@@H](C)C(=O)O)c(=O)oc2cc3occ(-c4ccccc4)c3cc12 | 0.57% |
| NS(=O)(=O)c1cc(C(=O)NCCc2ccccn2)ccc1Cl | 7.03% |
| Cc1cccc(C)c1-n1c(C)cc(/C=N/NC(=O)c2ccncc2)c1C | 78% |
| Cc1ccc(/C=N/NC(=O)c2ccccn2)s1 | 59.8% |
| O=C(N/N=C/c1cccn1-c1ccccc1)c1ccncc1 | 52.4% |
| Cc1ccc(-n2c(C)cc(/C=N/NC(=O)c3ccncc3)c2C)c(C)c1 | 73.9% |
| Cc1ccsc1/C=N/NC(=O)c1cccnc1 | -17.1% |
| Cc1ccc(/C=N/NC(=O)c2ccc(C(=O)N/N=C/c3ccc(C)s3)o2)s1 | -14.7% |
| Cn1cccc1/C=N/NC(=O)c1cccnc1 | 6.3% |
| Cc1ccsc1/C=N/NC(=O)c1ccc([N+](=O)[O-])cc1 | -7.45% |

| Structure (SMILES) | inhibition |
| --- | --- |
| Nn1c(SCC(=O)NC2CCCCC2)nnc1-c1ccccc1F | 9.14% |
| COC(=O)Nc1ccc(S(=O)(=O)N2CCCC(C(=O)Nc3cccc4c3OCCO4)C2)cc1 (stereo not drawn) | 17.4% |
| Cc1ccc(C(=O)N/C(=C/c2ccc(Cl)cc2)C(=O)Nc2cccc(C(=O)O)c2)cc1 | 17% |
| Cc1cc(NC(=O)CCC(=O)N(CC(=O)NCC2CCCO2)c2ccc(C)c(C)c2)no1 (stereo not drawn) | -4.55% |
| COc1nc(NCCO)nc(Nc2ccc([N+](=O)[O-])cc2)n1 | -18% |
| CSc1ccc(CCNC(=O)C2CCCN(c3nn4c(=O)cc(C)nc4s3)C2)cc1 (stereo not drawn) | 5.95% |
| CC1(C(O)(C#CCN2CCCCC2)c2ccccc2)CCCC1 (stereo not drawn) | 3.27% |
| Clc1ccc(Cl)c(-c2nc(-c3ccncc3)no2)c1 | -30.7% |
| CCc1ccc(OCC(=O)N2CCN(c3ccccc3F)CC2)cc1 | 52.6% |
| COC(=O)c1ccccc1NC(=O)COC(=O)c1cccnc1 | 2.43% |
| Cc1cccc(CN2CCSCC2)c1 | 21.4% |
| Cc1ccc(NC(=O)CNC(=O)c2ccc(C)s2)nc1 | -9.04% |
| O=C(N/N=C\c1ccncc1)c1ccc(Br)s1 | 15.2% |
| O=C(N/N=C/c1ccc(Br)s1)c1cccs1 | 79.8% |
| O=C(N/N=C\c1cc(Br)cs1)c1ccncc1 | 71.3% |
| Cc1ccc(/C=N/NC(=O)c2cccnc2)o1 | 7.34% |
| O=C(N/N=C/c1cc(Br)c(Br)o1)c1cccnc1 | 40.9% |
| Cc1ccc(/C=N/NC(=O)c2ccc(-c3ccccc3)cc2)o1 | 4.22% |
| Cc1ccc(/C=N/NC(=O)c2cccnc2)s1 | 75.2% |
| O=C(N/N=C/c1cc(Br)cc(Br)c1O)c1ccncc1 | 57.1% |
| COc1cc(NS(=O)(=O)c2ccc(NC(=S)NC(=O)c3ccc(F)cc3)cc2)nc(OC)n1 | 42.3% |
| CCn1c(CN2CCOCC2)nnc1SCC(=O)Nc1cccc(C)c1 | -3.97% |
| O=C(NCCC(=O)N1CCC2(CC1)NCCc1[nH]cnc12)c1ccc(Br)cc1 | 10.4% |
